The record followed here is PubChem BioAssay AID2546 (National Center for Advancing Translational Sciences (NCATS), 2010).

Hit rate of the full screen: of about 310,000 compounds, about 11,000 (3.5%) were called active. About 8% were inconclusive and are not listed. Calls follow the shape of the dose curve; as a rule, active = well fitted inhibition curve with a large enough effect; inconclusive = small, poorly fitted or top-dose-only effect, or effect the other way; inactive = flat fitted curve, though single readings scatter. The list comes from a sample in which actives are over-represented; it also holds similar structures and randomly drawn compounds. A call without a number means that no potency is given here.
Potency is read from the fitted curve at half-maximal effect.

This assay is described as follows: VP16 counterscreen qHTS for inhibitors of ROR gamma transcriptional activity.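 Also: Gal4-VP16 expression switched on by copper sulfate through the metallothionein promoter; nearly all actives have a fitted effect of over 50% in size.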 Conditions: Drosophila S2 Gal4-VP16 UAS-luciferase, luminescence, 20 h; series mostly up to 53.6 µM.
`CC(C)c1ccc(NC(=O)[C@@H](NC(=O)N2CC(=O)Nc3ccccc32)C(C)C)cc1`: the Potency entry is “inactive”.
Under `Cc1ccc(SCC(=O)Nc2ncc(C)s2)cc1` stands “inactive”; under `C=CCn1c(-c2ccc3[nH]c(C)c(C)c3c2)n[nH]c1=S`, 12.6 µM (active).
Under `CCOC(=O)c1[nH]cnc1C(=O)Nc1ccccc1C` stands “inactive”.
Under `Cc1ccc(NC(=O)CSCC(=O)NC2CCCCC2)cc1` stands “inactive”; under `Nc1nc(CC(=O)CSc2ccc(Cl)cc2)nc(Nc2ccc(F)cc2)n1`, 12.6 µM (active).
In the case of `O=C(CNc1cccc(S(=O)(=O)N2CCCCC2)c1)Nc1ccccc1F`, the Potency result was “inactive”.
Take `COc1ccc(NC(=O)COc2ccc(C(=O)c3ccc(F)cc3)cc2)cc1S(N)(=O)=O`: the Potency result is “inactive”.
As to `S=C(Nc1cccc(Cl)c1)Nc1ccc2cn[nH]c2c1`, the Potency result was “inactive”.
Under `COc1ccc(CNS(=O)(=O)c2cc(-c3cc(C)no3)ccc2C(C)C)cc1` stands “inactive”.
Under `O=[N+]([O-])/C=C/c1ccc2c(ccn2Cc2ccccc2)c1` stands 11.2 µM (active); under `O=C(NC1CCN(Cc2ccccc2)CC1)c1c(F)cccc1F`, “inactive”; under `Cc1nn(C(C)C(=O)NCCC2=CCCCC2)c(=O)c2nn(-c3ccccc3)c(C)c12` (configuration not stated), “inactive”.
Consider `CC(=O)N1CCN(c2ccc(NCc3ccc(C(C)C)cc3)cc2)CC1`, for which the Potency was 1.12 µM (active).
For the compound `Cc1nnc(N/N=C/c2cccs2)[nH]c1=O`, the Potency result was “inactive”.
On to `COc1cccc(-c2nc(CS(=O)CC(=O)NCc3ccc(F)cc3)c(C)o2)c1` (configuration not stated), for which the Potency result was “inactive”.
On to `O=C(CCC(=O)N/N=C/c1ccc(Br)o1)N/N=C/c1ccc(Br)o1`, for which the Potency entry was “inactive”.
Under `Cc1ccc(OCc2nc3ccccc3n2C)cc1` stands “inactive”.
Under `Cc1cccc(-c2nc(CS(=O)CC(=O)NC(C)CCc3ccccc3)c(C)o2)c1` (configuration not stated) stands “inactive”; under `COc1cccc(CNS(=O)(=O)c2ccc3c(c2)CC(C)N3C(C)=O)c1` (configuration not stated), “inactive”; under `Cc1ccc(CS(=O)(=O)c2ncc(Cl)c(C(=O)Nc3nnc(C)s3)n2)cc1`, 6.31 µM (active).
Under `COCCN1CCN(C(=O)c2cc(COc3ccc(F)cc3Cl)on2)CC1` stands “inactive”; under `S=C(NNC(=S)NC1CC2CCC1C2)NC1CC2C=CC1C2` (configuration not stated), “inactive”; under `Cc1ccc(-c2cc(C(=O)N/N=C/C=C/c3ccco3)c3ccccc3n2)cc1C`, 4.47 µM (active).
Consider `Cc1cccc(N=Nc2c(C)[nH]n(-c3ccccc3)c2=O)c1`, for which the Potency entry was “inactive”.
Under `CC1CCCN(S(=O)(=O)c2ccc(C(=O)Nc3nnc(-c4ccncc4)o3)cc2)C1` (configuration not stated) stands “inactive”.
Under `CCOC(=O)C1(O)CC(C)=NN1C(=O)c1cccc(Br)c1` (configuration not stated) stands “inactive”.
Under `COc1ccc(C(=O)NC(=S)Nc2ccc(Cl)cn2)cc1OC` stands 12.6 µM (active); under `COc1cc(/C=C2\C(=N)N3N=C(CC(=O)N4CCOCC4)SC3=NC2=O)cc(OC)c1OC`, “inactive”; under `CCOc1nc(-c2ccc(OC)cc2)ccc1-c1noc(-c2cc(OC)c(OC)c(OC)c2)n1`, “inactive”.
For `CC(C)=N/N=C1/NC(=O)C(Cc2ccccc2)S1` (configuration not stated), the Potency was 2.82 µM (active).
Under `CCCS(=O)(=O)N1CCN=C1SCc1cccc(F)c1` stands “inactive”; under `Cc1ccc(-c2nc3ccccc3[nH]c2=O)cc1`, “inactive”; under `CCc1c(C)c2ccc(OC3CCCCC3=O)cc2oc1=O` (configuration not stated), “inactive”.
Under `O=C(CSc1cccc2cccnc12)N/N=C/c1cccnc1` stands 20 µM (active); under `CCC(=O)N(CCc1ccccc1)Cc1cc2cc(C)ccc2[nH]c1=O`, “inactive”.
Under `Cc1cc(Cl)c2oc(C(=O)NC(C)c3ccncn3)c(C)c2c1` (configuration not stated) stands “inactive”; under `CCNC(=O)N1CCCC(C(=O)c2ccc(-c3ccccc3)cc2)C1` (configuration not stated), “inactive”.
For `O=C(COC(=O)c1ccc(Oc2ccccc2)cc1)Nc1nnc(-c2ccccc2)o1`, the Potency is 5.62 µM (active).
As to `COc1ccc(C(=O)Nc2ccccc2C(=O)N/N=C/c2ccccc2OC)cc1`, the Potency is 12.6 µM (active).
Under `Cc1cc(Cl)c(S(=O)(=O)NCc2cccnc2)cc1OCC(N)=O` stands “inactive”; under `Cc1nn(CCCC(=O)NCc2ccccc2Cl)c(=O)c2nccn12`, “inactive”.
Under `COc1ccccc1N1CCN(C(=O)c2cc(=O)c3cc(C)cc(C)c3o2)CC1` stands “inactive”; under `Cc1cccc(OCc2ccc(C(=O)Nc3ccc(F)cc3)cc2)c1`, “inactive”.
Turning to `Cc1ccc(OCC(=O)Nc2ccc3oc(=O)ccc3c2)cc1C`, the Potency entry is “inactive”.
Under `Cc1ccc(C(=O)CSc2nnc(Cn3nnc4ccccc43)n2C)cc1` stands “inactive”; under `C=Cn1cc[n+](CC(=O)c2ccc(OC)c(OC)c2)c1`, “inactive”; under `CC1CC2=C(CC1/C=N/NC(N)=S)C(C)(C)CCC2` (configuration not stated), 2.82 µM (active).
Under `O=C(Nc1cccnc1)c1cccc(S(=O)(=O)N2CCCC2)c1` stands “inactive”; under `O=C(Nc1ccccc1Cl)Nn1cnnc1`, “inactive”.
Under `COc1ccc(-n2c(C)csc2=S)cc1` stands “inactive”; under `Cc1cc(Oc2ccc(Cl)cc2)nc(SCC(=O)c2ccccc2)n1`, “inactive”; under `CCCn1cc(S(=O)(=O)c2ccc(C)cc2)c(=O)c2cc(OCC)ccc21`, “inactive”.
Turning to `Cc1cc(C)c(NC(=O)CN2CCCCCC2)c(C)c1`, the Potency result is “inactive”.
Under `CC(C)[C@H](NC(=O)N1CCn2c1nc1ccccc12)C(=O)NCc1ccc2c(c1)OCO2` stands “inactive”; under `O=[N+]([O-])c1ccccc1N/N=C1\CCc2ccccc21`, “inactive”.
Turning to `CC(=O)Nc1cccc(OCC(=O)/C=C2\N(C)c3ccccc3C2(C)C)c1`, the Potency is 3.16 µM (active).
Under `CC(C)(C)c1cc[n+](-c2[nH]c(=O)sc2/C=N/N=C(\[O-])c2ccccc2)cc1` stands “inactive”; under `CC(=O)NCCC(=O)Nc1nc(-c2ccc3c(c2)OCCO3)cs1`, “inactive”; under `Cc1c2c(nc3ccccc13)-c1cccc(=O)n1C2`, 8.91 µM (active).
`CC(Oc1cccc(Cl)c1)C(=O)NC1CC(C)(C)NC(C)(C)C1` (configuration not stated): the Potency result is “inactive”.
Under `CC(=O)N1CCCc2cc(S(=O)(=O)N3CCCC(C(=O)NCc4ccc(Cl)cc4)C3)ccc21` (configuration not stated) stands “inactive”.
Under `CCCCN1C(=S)NC[C@@H]1C(C)CC` (some centres not stated) stands 10 µM (active); under `Cc1ccc(NC(=O)Nc2cccnc2)cc1`, “inactive”; under `O=C(c1cc(-c2ccc(O)cc2)on1)N1CCOCC1`, “inactive”.
Under `O=C(COc1ccccc1)NCCc1nc2ccccc2[nH]1` stands “inactive”; under `CC(=O)Nc1ccc(NC(=O)CC2CCCC2)cc1`, “inactive”.
In the case of `CCOC(=O)N1CCN(Cc2nc(N)nc(Nc3ccc(C)cc3)n2)CC1`, the Potency result is “inactive”.
Under `NS(=O)(=O)c1ccc(CCNS(=O)(=O)c2cccc3cccnc23)cc1` stands “inactive”; under `CCCCNC(=S)N/N=C1\CCCCc2ccccc21`, 4.47 µM (active).
Under `CCOc1ccc(N/C=C/C(=O)c2cc(OC)c(OC)c(OC)c2)cc1` stands “inactive”; under `Cc1occc1C(=O)NC1CCCN(Cc2ccc(CC(C)C)cc2)C1` (configuration not stated), “inactive”; under `CCC(C(=O)NC1CCCCC1)N(C(=O)c1snc(C(N)=O)c1N)c1ccc(OC)cc1OC` (configuration not stated), “inactive”.
Under `CCC(=O)NCCc1nc2ccccc2n1CC` stands “inactive”.
As to `CCC(C)(C)NC(=O)CN(C(=O)CCC(=O)Nc1nccs1)c1ccc2c(c1)OCO2`, the Potency result was “inactive”.
Under `CCOC(=O)c1c(-c2ccc(-c3ccccc3)cc2)csc1NC(=O)CCC(=O)O` stands “inactive”; under `O=C(CCNS(=O)(=O)c1cccs1)N1CCN(c2ccc(F)cc2)CC1`, “inactive”.
For the compound `COc1ccc(C(=O)Nc2ccc(C3(C#N)CCCC3)cc2)cc1OC`, the Potency result was “inactive”.
Under `Cn1nccc1C(=O)N1CCCC(C(=O)c2ccc(Oc3ccccc3)cc2)C1` (configuration not stated) stands “inactive”; under `O=C(COC(=O)c1cccs1)NCc1cccs1`, “inactive”.
Under `COc1ccc(N2CCN(C(=O)[C@@H](NC(=O)c3cc(OC)cc(OC)c3)C(C)C)CC2)cc1` stands “inactive”.
For `CCN(CC)C(=O)COc1coc(CN2CCN(Cc3ccccc3)CC2)cc1=O`, the Potency result was “inactive”.
Under `CCOC(=O)C1CCCN(S(=O)(=O)c2ccc(-n3cnnn3)c(C)c2)C1` (configuration not stated) stands “inactive”.
Under `FC(F)(F)C1CCCN(c2nsc3ccccc23)C1` (configuration not stated) stands 28.2 µM (active); under `COc1ccc2cc(C(=O)NCC3CCCO3)[nH]c2c1` (configuration not stated), “inactive”; under `CC(C)(O)C#Cc1ccc(CN2CCC(CO)(CCc3ccccc3)CC2)cc1`, “inactive”.
Under `CC(C)c1nc(CNC(=O)CC2C(=O)NCCN2Cc2cccc(F)c2F)cs1` (configuration not stated) stands “inactive”; under `O=C(NC(=S)N1CCCCC1c1cccnc1)c1ccccc1` (configuration not stated), 4.47 µM (active); under `O=C(N/N=C/c1ccc([N+](=O)[O-])cc1)c1c[nH]c2ccccc12`, “inactive”.
As for `CCOC(=O)C(C)n1cnc2c(nnn2-c2cccc(OC)c2)c1=O` (configuration not stated), the Potency result was “inactive”.
Under `CC(C)(C)c1ccc(CCC2OCC(CN3CCOCC3)O2)cc1` (configuration not stated) stands 4.47 µM (active); under `Cc1c(NC(=O)/C=C/C(=O)O)cccc1[N+](=O)[O-]`, “inactive”; under `COc1ccc(OCc2cn3c(C)cc(C)nc3n2)cc1`, “inactive”.
Under `Cc1cccn2c(=O)c3cc(C(=O)NCC4CCCO4)c(=N)n(Cc4ccc(F)cc4)c3nc12` (configuration not stated) stands “inactive”; under `CCn1c(=O)cc(OCC(=O)NCCCN2CCN(c3cccc(Cl)c3)CC2)c2ccccc21`, “inactive”.
Under `COc1cccc(-c2noc(C3CCCN(C(=O)c4ccc(F)cc4)C3)n2)c1` (configuration not stated) stands “inactive”; under `CC(=O)Nc1ccc(NC(=O)C(C)OC(=O)c2ccccc2C(=O)c2ccc(Cl)c([N+](=O)[O-])c2)cc1` (configuration not stated), “inactive”.
Regarding `Oc1c(C(c2ccccn2)N2CCOCC2)ccc2cccnc12` (configuration not stated), the Potency was 2.82 µM (active).
Under `Cc1cccc(C)c1NC(=O)C(c1ccccc1)N1CC(=O)Nc2ccccc21` (configuration not stated) stands “inactive”; under `Cc1c(C(=O)NC2CCCCC2)oc2ccccc12`, “inactive”; under `CCC1CCCCN1C(=O)CSc1nc2c(c(=O)n1C)SC(C)C2` (configuration not stated), “inactive”.
In the case of `O=C(CC(=O)N/N=C\c1ccc(F)cc1)NCCc1ccccc1`, the Potency result was “inactive”.
Under `O=C(c1ccccc1)N1CCC(CC2CC(c3ccc(Cl)cc3)=NO2)(C(=O)NCC2CCCCC2)CC1` (configuration not stated) stands “inactive”.
Under `Fc1ccc(/C=N/n2c(COc3ccccc3)n[nH]c2=S)cc1` stands “inactive”.
Under `CC(=O)c1ccc2c(c1)OCCOCCOc1ccc(C(C)=O)cc1OCCOCCO2` stands “inactive”; under `CC(=O)c1ccc(N2CCN(C(=O)CCNC(=O)Cn3ccc4ccccc4c3=O)CC2)cc1`, “inactive”; under `O=C(Nc1nc2ccc([N+](=O)[O-])cc2s1)c1ccc(S(=O)(=O)N2CCCc3ccccc32)cc1`, 3.98 µM (active).
